# Results from article PMC7862700, “An all-to-all approach to the identification of sequence-specific readers for epigenetic DNA modifications on cytosine”.
# What was measured:
# Experiment in all cases: DAPPL (digital affinity profiling via proximity ligation, sequencing); 10 mM Tris-HCl pH 7.5, 50 mM NaCl, 1 mM DTT, 4% glycerol, room temperature, 30 min; GST-TFs on glutathione beads, 16-mer random dsDNA library, 0.1% formaldehyde crosslink after washing; high values mean tight binding
# FLI1 = biological target: T1, FLI1 (Homo sapiens, UniProt Q01543 1-452); settings: protein: recombinant; tags: N-terminal GST; dsDNA, one strand shown
# T1 sequence: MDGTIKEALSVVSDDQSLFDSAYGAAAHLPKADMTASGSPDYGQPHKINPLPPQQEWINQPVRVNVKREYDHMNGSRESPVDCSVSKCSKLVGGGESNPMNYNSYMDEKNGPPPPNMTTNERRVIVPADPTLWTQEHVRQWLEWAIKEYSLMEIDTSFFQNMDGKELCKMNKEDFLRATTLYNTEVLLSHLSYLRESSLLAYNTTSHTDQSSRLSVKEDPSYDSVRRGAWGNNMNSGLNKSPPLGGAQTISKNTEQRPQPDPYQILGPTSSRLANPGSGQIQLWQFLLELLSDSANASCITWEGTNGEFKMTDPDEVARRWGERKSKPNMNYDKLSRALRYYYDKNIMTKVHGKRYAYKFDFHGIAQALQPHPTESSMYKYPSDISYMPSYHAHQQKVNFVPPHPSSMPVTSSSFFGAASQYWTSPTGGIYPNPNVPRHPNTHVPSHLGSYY
# Summary of the method: (§1)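 A tag-only sample was pooled with DNA-barcoded human transcription factors that had been expressed in yeast as GST fusions and captured on glutathione beads. The pools were incubated for 30 min at room temperature with 200 nmole of a random double-stranded 16-mer DNA library in Tris/NaCl/DTT/glycerol buffer, then washed, crosslinked with 0.1% formaldehyde, proximity-ligated (BsaI/T4 ligase, 1 h, 37 °C), PCR-amplified and sequenced on an Illumina NextSeq500. Binding signal is each hexamer's read frequency for a factor divided by its frequency for the tag-only sample.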
# ELK1 = biological target: T2, ELK1 (Homo sapiens, UniProt P19419 1-428); settings: protein: recombinant; tags: N-terminal GST; dsDNA, one strand shown
# T2 sequence: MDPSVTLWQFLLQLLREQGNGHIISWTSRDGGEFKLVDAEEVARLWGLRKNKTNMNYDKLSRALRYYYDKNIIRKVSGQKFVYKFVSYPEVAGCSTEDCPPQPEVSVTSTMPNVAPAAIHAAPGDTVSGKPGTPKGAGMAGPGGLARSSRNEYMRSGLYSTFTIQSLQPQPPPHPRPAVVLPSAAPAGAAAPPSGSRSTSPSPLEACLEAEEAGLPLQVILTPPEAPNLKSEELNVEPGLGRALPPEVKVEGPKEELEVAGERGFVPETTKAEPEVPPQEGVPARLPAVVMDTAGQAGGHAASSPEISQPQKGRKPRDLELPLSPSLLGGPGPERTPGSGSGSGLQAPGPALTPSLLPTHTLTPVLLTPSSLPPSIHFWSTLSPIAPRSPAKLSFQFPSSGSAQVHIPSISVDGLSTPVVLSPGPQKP
# Summary of the method: as §1
# GABPA = biological target: T3, GABPA (Homo sapiens, UniProt Q06546 1-454); settings: protein: recombinant; tags: N-terminal GST; dsDNA, one strand shown
# T3 sequence: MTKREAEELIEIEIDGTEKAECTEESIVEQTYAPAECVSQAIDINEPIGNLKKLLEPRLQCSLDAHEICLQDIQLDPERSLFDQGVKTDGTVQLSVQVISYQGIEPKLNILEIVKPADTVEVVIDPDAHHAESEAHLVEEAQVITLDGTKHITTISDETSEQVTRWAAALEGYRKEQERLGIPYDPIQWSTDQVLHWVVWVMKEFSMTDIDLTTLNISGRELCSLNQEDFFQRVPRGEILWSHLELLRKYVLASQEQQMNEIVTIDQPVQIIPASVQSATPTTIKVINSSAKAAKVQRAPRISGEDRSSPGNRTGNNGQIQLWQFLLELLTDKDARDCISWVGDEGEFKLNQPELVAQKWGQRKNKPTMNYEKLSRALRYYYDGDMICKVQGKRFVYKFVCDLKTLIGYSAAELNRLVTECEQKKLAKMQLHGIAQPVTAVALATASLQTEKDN
# Summary of the method: as §1
# ERG = biological target: T4, ERG (Homo sapiens, UniProt P11308 1-479); settings: protein: recombinant; tags: N-terminal GST; dsDNA, one strand shown
# T4 sequence: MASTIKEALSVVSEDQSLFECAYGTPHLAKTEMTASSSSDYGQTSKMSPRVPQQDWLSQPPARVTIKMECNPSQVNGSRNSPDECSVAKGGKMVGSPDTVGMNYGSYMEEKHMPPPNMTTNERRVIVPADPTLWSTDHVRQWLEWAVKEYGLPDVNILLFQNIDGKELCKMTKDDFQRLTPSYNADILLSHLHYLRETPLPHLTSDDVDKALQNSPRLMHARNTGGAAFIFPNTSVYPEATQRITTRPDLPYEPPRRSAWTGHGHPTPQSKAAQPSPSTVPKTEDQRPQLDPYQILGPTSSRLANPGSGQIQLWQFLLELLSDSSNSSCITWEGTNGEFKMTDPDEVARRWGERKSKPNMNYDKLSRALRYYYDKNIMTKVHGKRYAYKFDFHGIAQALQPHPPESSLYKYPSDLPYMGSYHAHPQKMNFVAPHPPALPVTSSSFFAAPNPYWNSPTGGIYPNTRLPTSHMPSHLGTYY
# Summary of the method: as §1
# ELF1 = ELF1 (Homo sapiens, UniProt P32519 1-619); settings: protein: recombinant; tags: N-terminal GST; dsDNA, one strand shown
# Summary of the method: as §1
# EHF = biological target: T5, EHF (Homo sapiens, UniProt Q9NZC4 1-300); settings: protein: recombinant; tags: N-terminal GST; dsDNA, one strand shown
# T5 sequence: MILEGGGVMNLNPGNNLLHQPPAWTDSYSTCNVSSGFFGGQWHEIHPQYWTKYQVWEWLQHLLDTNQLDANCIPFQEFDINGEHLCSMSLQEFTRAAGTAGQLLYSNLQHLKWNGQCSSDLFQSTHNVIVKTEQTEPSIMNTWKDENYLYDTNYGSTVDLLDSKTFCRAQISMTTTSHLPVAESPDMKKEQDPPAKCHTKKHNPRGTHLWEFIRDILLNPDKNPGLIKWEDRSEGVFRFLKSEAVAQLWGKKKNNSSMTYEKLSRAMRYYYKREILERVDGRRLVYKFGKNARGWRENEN
# Summary of the method: as §1
# SPI1 = SPI1 (Homo sapiens, UniProt P17947 1-270); settings: protein: recombinant; tags: N-terminal GST; dsDNA, one strand shown
# Summary of the method: as §1
# SPIB = SPIB (Homo sapiens, UniProt Q01892 1-262); settings: protein: recombinant; tags: N-terminal GST; dsDNA, one strand shown
# Summary of the method: as §1
# ELK3 = biological target: T6, ELK3 (Homo sapiens, UniProt P41970 1-407); settings: protein: recombinant; tags: N-terminal GST; dsDNA, one strand shown
# T6 sequence: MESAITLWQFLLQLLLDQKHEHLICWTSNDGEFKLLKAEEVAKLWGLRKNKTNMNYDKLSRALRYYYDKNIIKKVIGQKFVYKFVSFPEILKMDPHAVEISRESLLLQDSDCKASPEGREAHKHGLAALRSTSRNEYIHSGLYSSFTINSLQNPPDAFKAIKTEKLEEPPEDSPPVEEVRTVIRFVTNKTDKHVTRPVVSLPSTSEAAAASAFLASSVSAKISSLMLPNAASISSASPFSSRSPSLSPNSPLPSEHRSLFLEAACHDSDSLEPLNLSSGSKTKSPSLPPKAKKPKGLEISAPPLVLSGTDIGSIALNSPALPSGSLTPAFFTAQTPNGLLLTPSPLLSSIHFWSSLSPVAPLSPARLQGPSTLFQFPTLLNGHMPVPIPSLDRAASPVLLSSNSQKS
# Summary of the method: as §1
# FEV = biological target: T7, FEV (Homo sapiens, UniProt Q99581 1-238); settings: protein: recombinant; tags: N-terminal GST; dsDNA, one strand shown
# T7 sequence: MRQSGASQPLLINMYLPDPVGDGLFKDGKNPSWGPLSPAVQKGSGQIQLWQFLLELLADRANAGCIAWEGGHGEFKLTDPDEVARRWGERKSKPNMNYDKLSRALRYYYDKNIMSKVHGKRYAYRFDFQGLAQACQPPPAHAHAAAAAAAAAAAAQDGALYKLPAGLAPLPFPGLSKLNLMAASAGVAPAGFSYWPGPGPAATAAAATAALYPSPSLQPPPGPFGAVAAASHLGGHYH
# Summary of the method: as §1
# ETV5 = ETV5 (Homo sapiens, UniProt P41161 1-510); settings: protein: recombinant; tags: N-terminal GST; dsDNA, one strand shown
# Summary of the method: as §1
# HSF1 = HSF1 (Homo sapiens, UniProt Q00613 1-529); settings: protein: recombinant; tags: N-terminal GST; chain copies: 3; dsDNA, one strand shown
# Summary of the method: as §1
# SPIC = biological target: T8, SPIC (Homo sapiens, UniProt Q8N5J4 1-248); settings: protein: recombinant; tags: N-terminal GST; dsDNA, one strand shown
# T8 sequence: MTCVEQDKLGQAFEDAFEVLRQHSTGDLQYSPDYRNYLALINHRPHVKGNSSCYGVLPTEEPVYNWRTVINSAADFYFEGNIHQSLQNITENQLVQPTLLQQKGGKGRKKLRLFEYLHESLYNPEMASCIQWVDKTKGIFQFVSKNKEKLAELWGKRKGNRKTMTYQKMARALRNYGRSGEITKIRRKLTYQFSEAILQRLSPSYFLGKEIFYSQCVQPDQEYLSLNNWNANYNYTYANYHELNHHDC
# Summary of the method: as §1
# ELF4 = ELF4 (Homo sapiens, UniProt Q99607 1-663); settings: protein: recombinant; tags: N-terminal GST; dsDNA, one strand shown
# Summary of the method: as §1
# ELK4 = biological target: T9, ELK4 (Homo sapiens, UniProt P28324-2 1-405); settings: protein: recombinant; tags: N-terminal GST; dsDNA, one strand shown
# T9 sequence: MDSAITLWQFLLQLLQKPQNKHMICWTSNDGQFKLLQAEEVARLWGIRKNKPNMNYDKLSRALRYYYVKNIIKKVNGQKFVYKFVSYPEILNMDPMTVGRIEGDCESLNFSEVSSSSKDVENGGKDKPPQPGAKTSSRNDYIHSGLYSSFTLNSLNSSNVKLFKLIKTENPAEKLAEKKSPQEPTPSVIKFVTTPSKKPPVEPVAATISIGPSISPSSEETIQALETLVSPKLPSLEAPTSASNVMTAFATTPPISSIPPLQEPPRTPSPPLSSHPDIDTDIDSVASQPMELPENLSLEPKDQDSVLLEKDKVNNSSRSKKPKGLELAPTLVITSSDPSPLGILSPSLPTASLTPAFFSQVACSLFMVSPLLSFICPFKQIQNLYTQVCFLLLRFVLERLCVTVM
# Summary of the method: as §1
# ETV2 = biological target: T10, ETV2 (Homo sapiens, UniProt O00321 1-342); settings: protein: recombinant; tags: N-terminal GST; dsDNA, one strand shown
# T10 sequence: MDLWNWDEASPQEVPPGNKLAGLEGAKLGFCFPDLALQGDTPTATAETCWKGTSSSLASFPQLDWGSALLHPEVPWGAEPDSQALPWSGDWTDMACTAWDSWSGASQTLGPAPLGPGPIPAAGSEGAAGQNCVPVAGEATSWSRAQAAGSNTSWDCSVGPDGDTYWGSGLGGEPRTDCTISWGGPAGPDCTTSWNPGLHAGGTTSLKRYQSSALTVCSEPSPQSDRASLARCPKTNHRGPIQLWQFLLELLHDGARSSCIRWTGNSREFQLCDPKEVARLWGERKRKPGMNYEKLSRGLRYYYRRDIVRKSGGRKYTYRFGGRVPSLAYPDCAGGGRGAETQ
# Summary of the method: as §1
# ELF3 = biological target: T11, ELF3 (Homo sapiens, UniProt P78545 1-371); settings: protein: recombinant; tags: N-terminal GST; dsDNA, one strand shown
# T11 sequence: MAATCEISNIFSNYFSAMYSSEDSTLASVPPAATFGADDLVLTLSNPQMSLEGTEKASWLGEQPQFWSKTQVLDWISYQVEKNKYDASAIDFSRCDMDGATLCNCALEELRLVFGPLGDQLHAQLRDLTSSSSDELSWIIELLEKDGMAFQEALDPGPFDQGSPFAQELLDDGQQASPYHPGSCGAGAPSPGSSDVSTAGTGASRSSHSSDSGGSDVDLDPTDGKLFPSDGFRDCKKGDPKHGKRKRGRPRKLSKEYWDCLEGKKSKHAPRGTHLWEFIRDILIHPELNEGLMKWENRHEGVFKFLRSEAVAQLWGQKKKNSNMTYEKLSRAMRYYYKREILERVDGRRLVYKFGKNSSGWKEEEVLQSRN
# Summary of the method: as §1
# ETV1 = ETV1 (Homo sapiens, UniProt P50549 1-477); settings: protein: recombinant; tags: N-terminal GST; dsDNA, one strand shown
# Summary of the method: as §1
# Chain of ETV5 (P41161 whole entry): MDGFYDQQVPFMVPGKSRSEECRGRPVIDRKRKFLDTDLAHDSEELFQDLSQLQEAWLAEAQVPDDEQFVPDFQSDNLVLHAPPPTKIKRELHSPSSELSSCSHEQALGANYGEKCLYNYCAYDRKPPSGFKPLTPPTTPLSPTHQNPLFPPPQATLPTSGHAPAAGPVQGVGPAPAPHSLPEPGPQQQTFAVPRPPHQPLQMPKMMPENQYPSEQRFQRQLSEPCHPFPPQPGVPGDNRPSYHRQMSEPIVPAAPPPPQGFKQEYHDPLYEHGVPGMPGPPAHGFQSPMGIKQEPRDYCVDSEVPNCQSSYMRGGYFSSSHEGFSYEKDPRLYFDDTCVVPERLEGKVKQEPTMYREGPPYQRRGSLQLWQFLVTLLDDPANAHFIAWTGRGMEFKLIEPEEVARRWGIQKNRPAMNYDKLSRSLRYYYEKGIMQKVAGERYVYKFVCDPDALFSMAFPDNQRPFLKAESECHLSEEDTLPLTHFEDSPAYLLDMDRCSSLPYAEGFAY
# Chain of ETV1 (P50549 whole entry): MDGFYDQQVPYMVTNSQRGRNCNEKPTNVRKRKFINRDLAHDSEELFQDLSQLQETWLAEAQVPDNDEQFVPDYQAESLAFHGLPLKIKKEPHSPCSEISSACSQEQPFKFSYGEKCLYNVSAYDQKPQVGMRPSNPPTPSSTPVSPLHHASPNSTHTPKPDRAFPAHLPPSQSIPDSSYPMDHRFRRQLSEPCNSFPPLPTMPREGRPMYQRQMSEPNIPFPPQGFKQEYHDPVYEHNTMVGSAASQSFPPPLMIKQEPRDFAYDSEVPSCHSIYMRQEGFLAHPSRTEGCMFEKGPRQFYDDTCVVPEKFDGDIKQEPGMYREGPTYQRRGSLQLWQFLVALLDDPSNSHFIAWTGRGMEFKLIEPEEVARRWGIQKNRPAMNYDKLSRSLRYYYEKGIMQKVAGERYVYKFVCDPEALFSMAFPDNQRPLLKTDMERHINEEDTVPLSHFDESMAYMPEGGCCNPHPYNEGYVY
# Chain of ELF1 (P32519 whole entry): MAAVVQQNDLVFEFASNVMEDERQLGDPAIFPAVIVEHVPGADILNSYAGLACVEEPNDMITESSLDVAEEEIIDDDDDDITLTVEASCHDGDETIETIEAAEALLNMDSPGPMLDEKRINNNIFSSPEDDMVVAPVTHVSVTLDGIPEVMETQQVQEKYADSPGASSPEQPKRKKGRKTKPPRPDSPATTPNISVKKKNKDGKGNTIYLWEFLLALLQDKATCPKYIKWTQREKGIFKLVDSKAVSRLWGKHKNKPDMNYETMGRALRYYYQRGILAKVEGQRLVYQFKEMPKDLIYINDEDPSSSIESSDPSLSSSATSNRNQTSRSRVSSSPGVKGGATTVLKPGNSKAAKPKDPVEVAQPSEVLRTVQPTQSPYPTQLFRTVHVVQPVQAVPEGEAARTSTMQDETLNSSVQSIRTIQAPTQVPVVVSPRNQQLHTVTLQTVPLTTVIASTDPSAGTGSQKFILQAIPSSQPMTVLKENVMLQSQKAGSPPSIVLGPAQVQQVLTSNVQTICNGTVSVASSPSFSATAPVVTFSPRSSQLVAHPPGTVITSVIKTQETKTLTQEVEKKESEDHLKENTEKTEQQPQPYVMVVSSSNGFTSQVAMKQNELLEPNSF
# Chain of SPIB (Q01892 whole entry): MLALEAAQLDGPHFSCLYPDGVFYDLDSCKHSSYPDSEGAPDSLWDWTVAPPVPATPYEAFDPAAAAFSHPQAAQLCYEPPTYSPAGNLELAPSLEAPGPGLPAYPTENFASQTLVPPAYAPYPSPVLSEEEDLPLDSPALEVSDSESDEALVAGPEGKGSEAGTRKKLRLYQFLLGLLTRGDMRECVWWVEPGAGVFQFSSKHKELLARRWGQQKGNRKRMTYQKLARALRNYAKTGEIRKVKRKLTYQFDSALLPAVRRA
# Chain of ELF4 (Q99607 whole entry): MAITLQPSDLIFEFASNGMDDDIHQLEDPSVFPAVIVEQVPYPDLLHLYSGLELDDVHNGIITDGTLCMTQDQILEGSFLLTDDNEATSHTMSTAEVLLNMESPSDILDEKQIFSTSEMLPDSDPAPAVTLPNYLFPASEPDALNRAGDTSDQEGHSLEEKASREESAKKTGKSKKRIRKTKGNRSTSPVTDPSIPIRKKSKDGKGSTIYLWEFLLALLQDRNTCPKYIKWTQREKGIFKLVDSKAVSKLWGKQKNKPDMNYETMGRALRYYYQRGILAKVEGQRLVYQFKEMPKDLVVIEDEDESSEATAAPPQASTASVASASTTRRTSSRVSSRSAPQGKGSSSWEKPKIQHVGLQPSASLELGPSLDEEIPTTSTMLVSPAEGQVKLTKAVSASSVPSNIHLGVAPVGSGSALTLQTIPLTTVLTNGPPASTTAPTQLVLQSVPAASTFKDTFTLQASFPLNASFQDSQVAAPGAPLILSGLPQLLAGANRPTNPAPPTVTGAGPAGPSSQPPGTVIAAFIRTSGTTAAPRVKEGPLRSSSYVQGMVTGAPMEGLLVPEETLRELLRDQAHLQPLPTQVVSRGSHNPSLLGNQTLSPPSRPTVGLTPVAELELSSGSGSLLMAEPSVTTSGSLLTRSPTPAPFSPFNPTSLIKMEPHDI
# Chain of HSF1 (Q00613 whole entry): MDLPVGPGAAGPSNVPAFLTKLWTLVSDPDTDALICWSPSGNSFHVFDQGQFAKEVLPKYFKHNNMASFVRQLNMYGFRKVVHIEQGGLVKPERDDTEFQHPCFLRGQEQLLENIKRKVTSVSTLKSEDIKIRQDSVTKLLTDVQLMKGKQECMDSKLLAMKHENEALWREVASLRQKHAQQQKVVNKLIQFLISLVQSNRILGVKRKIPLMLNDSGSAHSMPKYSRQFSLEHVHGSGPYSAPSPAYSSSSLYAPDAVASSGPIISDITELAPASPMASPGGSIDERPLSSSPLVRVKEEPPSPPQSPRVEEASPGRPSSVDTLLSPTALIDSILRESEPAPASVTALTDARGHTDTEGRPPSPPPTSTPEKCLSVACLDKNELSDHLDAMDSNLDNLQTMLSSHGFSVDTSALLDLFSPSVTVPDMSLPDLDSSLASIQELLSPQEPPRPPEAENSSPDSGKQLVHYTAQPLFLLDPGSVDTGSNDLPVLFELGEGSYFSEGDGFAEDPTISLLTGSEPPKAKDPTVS
sequence,measurement,setting,value
TGCAAC,binding signal,FLI1,"1.27 fold enrichment (6-mer frequency, TF over GST control)"
same,binding signal,ELK1,"1.32 fold enrichment (6-mer frequency, TF over GST control)"
same,binding signal,GABPA,"1.4 fold enrichment (6-mer frequency, TF over GST control)"
same,binding signal,ERG,"1.41 fold enrichment (6-mer frequency, TF over GST control)"
same,binding signal,ELF1,"1.35 fold enrichment (6-mer frequency, TF over GST control)"
same,binding signal,EHF,"1.36 fold enrichment (6-mer frequency, TF over GST control)"
same,binding signal,SPI1,"1.28 fold enrichment (6-mer frequency, TF over GST control)"
same,binding signal,SPIB,"1.34 fold enrichment (6-mer frequency, TF over GST control)"
same,binding signal,ELK3,"1.43 fold enrichment (6-mer frequency, TF over GST control)"
same,binding signal,FEV,"1.39 fold enrichment (6-mer frequency, TF over GST control)"
same,binding signal,ETV5,"1.3 fold enrichment (6-mer frequency, TF over GST control)"
same,binding signal,HSF1,"1.06 fold enrichment (6-mer frequency, TF over GST control)"
same,binding signal,SPIC,"1.19 fold enrichment (6-mer frequency, TF over GST control)"
same,binding signal,ELF4,"1.3 fold enrichment (6-mer frequency, TF over GST control)"
same,binding signal,ELK4,"1.46 fold enrichment (6-mer frequency, TF over GST control)"
same,binding signal,ETV2,"1.31 fold enrichment (6-mer frequency, TF over GST control)"
same,binding signal,ELF3,"1.42 fold enrichment (6-mer frequency, TF over GST control)"
same,binding signal,ETV1,"1.4 fold enrichment (6-mer frequency, TF over GST control)"
